This note sets out measurements from the antibiotic and cytotoxicity screens of Wong et al. (2023).

Among all 39,000 compounds or so, about 3,300 (8.5%) were called active. The sample holds actives, similar compounds and a random draw of the others, so the mix is not that of the screen.

This assay relates to HepG2. Description: cytotoxicity call (relative viability < 0.9). As to conditions: 10 µM.
On to `Cc1cc(C)c2ccc(Cl)nc2n1`, for which the cytotoxicity call is “inactive”.
As for `C[C@H](CO)N1C[C@H](C)[C@H](CN(C)C(=O)Nc2ccc(C(F)(F)F)cc2)OCCCC[C@H](C)Oc2ccc(NC(=O)Nc3cccc4ccccc34)cc2C1=O`, the entry is “inactive”; as for `C[C@H](CO)N1C[C@H](C)[C@@H](CN(C)Cc2ccc(-c3ccccc3)cc2)Oc2ccc(NC(=O)Nc3cccc4ccccc34)cc2C1=O`, “inactive”; as for `Cc1noc(C)c1NC(=O)Nc1ccc2c(c1)C(=O)N([C@H](C)CO)C[C@H](C)[C@H](CN(C)Cc1ccc(Cl)c(Cl)c1)OCCCC[C@@H](C)O2`, “inactive”.
Regarding `C[C@@H](O)[C@H](N)C(=O)O`, the cytotoxicity call was “active”.
For `C[C@H](CO)N1C[C@H](C)[C@H](CN(C)Cc2ccc(-c3ccccc3)cc2)Oc2ccc(NC(=O)C3CC3)cc2C1=O`, the cytotoxicity call was “inactive”.
As for `O=C(C[C@@H]1C[C@H]2c3cc(NC(=O)c4ccc5c(c4)OCO5)ccc3O[C@H]2[C@@H](CO)O1)NCc1ccc(Oc2ccccc2)cc1`, the entry is “inactive”; as for `O=C(N/N=C/[C@H](O)[C@H](O)[C@@H](O)[C@@H](O)CO)c1ccccn1`, “inactive”; as for `Cc1ccc(S(=O)(=O)Nc2ccc3c(c2)C(=O)N([C@@H](C)CO)C[C@@H](C)[C@@H](CN(C)C(=O)C2CCCCC2)OCCCC[C@H](C)O3)cc1`, “inactive”.
As for `CC(=O)O[C@H]1C[C@@H]2CC[C@@H]3[C@H](CC[C@@]4(C)[C@H]3C[C@H]([N+]3(C)CCCCC3)[C@@H]4OC(C)=O)[C@@]2(C)C[C@@H]1N1CCCCC1`, the entry is “inactive”; as for `CC(C)[Si]1(C(C)C)O[C@@H](c2ccccc2)c2cc(C3CC3)nc(-c3ccc(Oc4ccccc4)cc3)c21`, “inactive”; as for `COc1ccc(S(=O)(=O)N[C@@H](CNc2nc(C)nc(N3CCC(c4ccc5c(n4)NCCC5)CC3)c2C)C(=O)O)cc1`, “active”.
As for `C[C@@H]1CN([C@H](C)CO)C(=O)c2ccccc2-c2ccccc2CO[C@@H]1CN(C)S(=O)(=O)c1ccc(C(F)(F)F)cc1`, the entry is “inactive”; as for `COc1ccc(C(=O)Nc2cccc(CN3C(=O)[C@@]4(O[C@@H](CC(=O)N(CCO)Cc5ccccc5)[C@H]([Si](C)(C)c5ccc(OC)cc5)[C@H]4C)c4ccccc43)c2)cc1`, “active”; as for `OCc1cc(O)c2c(O)c3c(O)cccc3c(O[C@@H]3O[C@H](CO)[C@@H](O)[C@H](O)[C@H]3O)c2c1`, “active”.
Take `Cc1ccc(S(=O)(=O)N(C)C[C@H]2Oc3c(NS(=O)(=O)c4cn(C)cn4)cccc3C(=O)N([C@H](C)CO)C[C@@H]2C)cc1`: the cytotoxicity call is “inactive”.
As for `C[C@@H]1CN([C@H](C)CO)C(=O)c2c(c3ccccc3n2C)-c2ccccc2CO[C@H]1CN(C)C(=O)CCC(F)(F)F`, the entry is “inactive”; as for `C[C@H](CO)N1C[C@H](C)[C@H](CN(C)C(=O)CCCN(C)C)OCCCC[C@H](C)Oc2ccc(NC(=O)Nc3ccc(F)cc3)cc2C1=O`, “inactive”; as for `[N-]=[N+]=Nc1ccccc1C[C@@]1(C(=O)NCc2ccccc2)N=C(c2ccc(OCCCO)cc2)O[C@@H]1c1ccccc1`, “inactive”.
On to `Cc1noc(C)c1S(=O)(=O)Nc1ccc2c(c1)CC(=O)N([C@H](C)CO)C[C@@H](C)[C@@H](CN(C)Cc1ccc3c(c1)OCO3)O2`, for which the cytotoxicity call is “active”.
As for `C[C@@H]1CCCCO[C@H](CN(C)C(=O)Nc2ccc(F)cc2)[C@H](C)CN([C@H](C)CO)C(=O)c2cc(NC(=O)Nc3ccc(C(F)(F)F)cc3)ccc2O1`, the entry is “inactive”; as for `C=CC[C@@H](CC(=O)N[C@H](CO)Cc1ccccc1)C(=O)NCCOC(=O)[C@@H](CC=C)CC(=O)OC(C)(C)C`, “inactive”.
As for `C[C@@H]1CN([C@H](C)CO)S(=O)(=O)c2ccc(C#Cc3ccc(F)cc3)cc2O[C@@H]1CN(C)S(=O)(=O)c1ccc(F)cc1`, the entry is “inactive”; as for `COc1ccc(NC(=O)Nc2ccc3c(c2)C(=O)N([C@H](C)CO)C[C@H](C)[C@@H](CN(C)Cc2ccc(Cl)c(Cl)c2)OCCCC[C@@H](C)O3)cc1`, “inactive”.
As for `COc1ccc(C#Cc2cccc(-c3nc(C(=O)N4CCN(Cc5ccccc5)CC4)cc4c3[C@H](CCO)N(S(=O)C(C)(C)C)C4)c2)cc1OC` (stereo partly drawn), the entry is “inactive”; as for `COc1ccc(NC(=O)N(C)C[C@@H]2Oc3ncc(C#C[C@H](C)O)cc3C(=O)N([C@@H](C)CO)C[C@H]2C)cc1`, “inactive”.
With `C[C@H]1CN([C@@H](C)CO)C(=O)Cc2cc(NS(=O)(=O)c3ccc(Cl)cc3)ccc2O[C@@H]1CN(C)C`, the cytotoxicity call was “active”.
As for `C[C@H]1CN([C@@H](C)CO)C(=O)Cc2cc(NC(=O)Cc3ccccc3)ccc2O[C@H]1CN(C)Cc1ccc(Oc2ccccc2)cc1`, the entry is “active”; as for `Cc1coc(C)c1C(=O)O[C@@H]1O[C@@H](C)[C@H](O)[C@@H](O)[C@H]1O`, “active”; as for `CNC[C@H]1OCCCC[C@H](C)Oc2ccc(NC(=O)c3ccncc3)cc2C(=O)N([C@@H](C)CO)C[C@@H]1C`, “inactive”.
As for `C[C@@H]1CN([C@@H](C)CO)C(=O)c2cc(NC(=O)C3CCCCC3)ccc2O[C@@H](C)CCCCO[C@@H]1CN(C)Cc1ccncc1`, the entry is “inactive”; as for `N=C1SCCN1CC(=O)O`, “inactive”.
Take `Cc1noc(C)c1NC(=O)Nc1ccc2c(c1)C(=O)N([C@@H](C)CO)C[C@@H](C)[C@H](CN(C)Cc1ccc(Cl)c(Cl)c1)OCCCC[C@H](C)O2`: the cytotoxicity call is “inactive”.
With `CCCC[P+](CCCC)(CCCC)Cc1ccc(NC(=O)[C@H](Cc2ccc3ccccc3c2)N/C(=N/C2CCCCC2)NC2CCCCC2)cc1`, the cytotoxicity call is “inactive”.
As for `CNC[C@@H]1Oc2cc(C#CCN(C)C)ccc2S(=O)(=O)N([C@H](C)CO)C[C@@H]1C`, the entry is “inactive”; as for `C[C@H]1CCCCO[C@H](CN(C)CC2CCCCC2)[C@@H](C)CN([C@@H](C)CO)C(=O)c2cc(NC(=O)c3ccccc3)ccc2O1`, “inactive”.
As for `CC1OC(OC2C(O)CC(OC3C(O)CC(OC4CCC5(C)C(CCC6C5CCC5(C)C(C7=CC(=O)OC7)CCC65O)C4)OC3C)OC2C)CC(O)C1O` (stereo not drawn), the entry is “active”; as for `CO[C@H]1C[C@H](O[C@@H]2/C(C)=C/C[C@@H]3C[C@@H](C[C@]4(CC[C@H](C)[C@@H](C5CCCCC5)O4)O3)OC(=O)[C@@H]3C=C(C)/C(=N/O)[C@H]4OC/C(=C\C=C\[C@@H]2C)[C@]43O)O[C@@H](C)[C@@H]1O`, “active”.
